Results as given in PubChem BioAssay (Tox21).
“And” between values parts separate entries of the source, which are not always exact repeats. Equal values may be shown once. Records with an inconclusive call do not appear. Some compounds were tested as several samples or in several runs, with calls that do not always agree. The source made the active and inactive calls. Unless noted, the call rests on the fitted dose curve; in most records, active means well fitted curve in the direction sought with a large enough effect in the repeat runs; inconclusive means weak or mixed curves; inactive means no such curve, though single readings can be large; an effect the other way counts as inactive or inconclusive.

Assays:
[1] = qHTS assay to identify small molecule antagonists of the sonic hedgehog signaling (Shh) pathway (AID 1259369; calls by dose curve; further: nearly all actives have a fitted effect of over 45% in size; further: potency means the concentration at half of the fitted maximal effect)
Summary of the method: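 Inhibition of Shh signalling is measured as reduced Gli1-response-element firefly luciferase output in an NIH/3T3-derived stable reporter clone stimulated with conditioned medium for 24hr.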

[2] = biological target: Estrogen receptor beta (Homo sapiens) (UniProt Q92731); assay: qHTS assay to identify small molecule agonists of the estrogen receptor beta (ER-beta) signaling pathway (AID 1259377; active means well fitted activation curve with a large enough effect in the signal ratio in the repeat runs, not every such curve was filed as active; the % refers to the signal ratio)
Sequence of Estrogen receptor beta (Homo sapiens) (Q92731 whole entry, looked up): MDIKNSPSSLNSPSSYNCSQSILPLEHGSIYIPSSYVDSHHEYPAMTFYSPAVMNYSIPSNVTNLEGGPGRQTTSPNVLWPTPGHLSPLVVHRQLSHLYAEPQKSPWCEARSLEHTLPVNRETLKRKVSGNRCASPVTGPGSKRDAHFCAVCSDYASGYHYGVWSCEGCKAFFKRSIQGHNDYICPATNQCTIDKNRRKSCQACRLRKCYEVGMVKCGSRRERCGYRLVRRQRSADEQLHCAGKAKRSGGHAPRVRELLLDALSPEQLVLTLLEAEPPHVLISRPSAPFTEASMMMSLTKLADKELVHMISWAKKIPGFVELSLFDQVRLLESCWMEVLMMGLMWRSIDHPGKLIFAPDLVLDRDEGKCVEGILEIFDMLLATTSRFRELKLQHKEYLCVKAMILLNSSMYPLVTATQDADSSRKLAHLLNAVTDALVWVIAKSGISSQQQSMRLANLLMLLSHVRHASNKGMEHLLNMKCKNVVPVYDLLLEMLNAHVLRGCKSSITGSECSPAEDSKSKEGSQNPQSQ
Summary of the method: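 A UAS-controlled beta-lactamase reporter in ER-beta-UAS-bla HEK293T cells reports receptor activation. Compounds act for 16 hr at 37C in 2% charcoal-stripped serum, and a FRET substrate is read by fluorescence after 2 hours.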

[3] = biological target: Estrogen receptor beta (Homo sapiens) (UniProt Q92731); assay: qHTS assay to identify small molecule antagonists of the estrogen receptor beta (ER-beta) signaling pathway (AID 1259378; active means well fitted inhibition curve with a large enough effect in the signal ratio in the repeat runs, not every such curve was filed as active; the % refers to the signal ratio; further: potency means the concentration at half of the fitted maximal effect)
Summary of the method: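 Antagonist mode: compounds added to beta-lactamase reporter HEK293T ER-beta-UAS cells stimulated with E2 (1nM final), 16 hr at 37C. LiveBLAzer B/G FRET substrate, 2 hours room temperature, fluorescence read-out.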

[4] = qHTS assay to identify small molecule agonists of the androgen receptor (AR) signaling pathway in the presence of an antagonist - cell viability counter screen (AID 1259379); further: nearly all actives have a fitted effect of over 25% in size; further: potency means the concentration at half of the fitted maximal effect
Summary of the method: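 Fluorescence from CellTiter-Fluor, added after 15 hr and read 1 hr later, gave cell viability. Cells were MDA-kb2 exposed to compounds (15 concentrations) in the presence of 3.0uM nilutamide at 37C, 0% CO2.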

[5] = qHTS assay to identify small molecule agonists of the estrogen receptor beta (ER-beta) signaling pathway - cell viability counter screen (AID 1259380); further: nearly all actives have a fitted effect of over 30% in size; further: potency means the concentration at half of the fitted maximal effect
Summary of the method: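 Same-well viability counter screen. Cells: ER-beta-UAS-bla HEK293T, plated 6 hr before compound, in 2% charcoal-stripped FBS. Compound exposure 16 hr, 37C; viability by CellTiter-Glo luminescence after 30 min at room temperature.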

[6] = qHTS assay to identify small molecule antagonists of the estrogen receptor beta (ER-beta) signaling pathway - cell viability counter screen (AID 1259382); further: nearly all actives have a fitted effect of over 55% in size; further: potency means the concentration at half of the fitted maximal effect
Summary of the method: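 Following a 6 hr plating period, HEK293T cells carrying a UAS-driven beta-lactamase reporter under ER-beta control received compounds and 1nM E2 (final). After 16 hr at 37C and 2 hr substrate loading, CellTiter-Glo luminescence indicated viability.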

[7] = biological target: Estrogen receptor (Homo sapiens) (UniProt P03372); assay: qHTS assay to identify small molecule agonists of the estrogen receptor alpha (ER-alpha) signaling pathway in the presence of an antagonist (AID 1259383; calls by dose curve; further: nearly all actives have a fitted effect of over 15% in size; further: potency means the concentration at half of the fitted maximal effect; on activation: top concentration of the series differs between compounds)
Sequence of Estrogen receptor (Homo sapiens) (P03372 whole entry, looked up): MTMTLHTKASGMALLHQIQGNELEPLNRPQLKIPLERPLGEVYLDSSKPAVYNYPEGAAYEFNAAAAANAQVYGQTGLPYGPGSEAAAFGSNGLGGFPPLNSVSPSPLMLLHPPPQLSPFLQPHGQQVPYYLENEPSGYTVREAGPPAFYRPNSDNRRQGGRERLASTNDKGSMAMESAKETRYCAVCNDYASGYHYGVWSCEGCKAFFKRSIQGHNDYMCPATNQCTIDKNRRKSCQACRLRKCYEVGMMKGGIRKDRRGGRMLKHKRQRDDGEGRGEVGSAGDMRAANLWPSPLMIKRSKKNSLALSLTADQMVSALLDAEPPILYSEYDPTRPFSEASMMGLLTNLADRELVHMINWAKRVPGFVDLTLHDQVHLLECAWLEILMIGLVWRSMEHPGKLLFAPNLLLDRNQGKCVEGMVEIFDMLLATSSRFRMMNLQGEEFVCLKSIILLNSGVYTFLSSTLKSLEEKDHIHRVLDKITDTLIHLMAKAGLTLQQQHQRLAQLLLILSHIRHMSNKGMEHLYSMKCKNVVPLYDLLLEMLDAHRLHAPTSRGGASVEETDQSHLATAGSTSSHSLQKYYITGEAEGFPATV
Summary of the method: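 Cells are hormone-deprived for 5 days (charcoal-stripped FBS, no phenol red), plated for 24hr, spiked with 10.0nM ICI-182,780, then dosed at 15 concentrations. After 22hr at 37C, ONE-Glo luminescence reports ERE-luciferase activity.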

[8] = qHTS assay to identify small molecule agonists or antagonists of the thyroid stimulating hormone receptor (TSHR) signaling pathway - wild type cell line counter screen (AID 1259384; calls by dose curve)
Summary of the method: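 Counter screen in untransfected Hek293: compounds (15-point titration, triplicate) plus phosphodiesterase inhibitor Ro20-1724 added after 18 h plating; 30 min RT. Intracellular cAMP via competitive d2/cryptate immunoassay, 1 h incubation.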

[9] = biological target: Thyrotropin receptor (Homo sapiens) (UniProt P16473); assay: qHTS assay to identify small molecule antagonists of the thyroid stimulating hormone receptor (TSHR) signaling pathway (AID 1259385; calls by dose curve; further: nearly all actives have a fitted effect of over 20% in size)
Sequence of Thyrotropin receptor (Homo sapiens) (P16473 whole entry, looked up): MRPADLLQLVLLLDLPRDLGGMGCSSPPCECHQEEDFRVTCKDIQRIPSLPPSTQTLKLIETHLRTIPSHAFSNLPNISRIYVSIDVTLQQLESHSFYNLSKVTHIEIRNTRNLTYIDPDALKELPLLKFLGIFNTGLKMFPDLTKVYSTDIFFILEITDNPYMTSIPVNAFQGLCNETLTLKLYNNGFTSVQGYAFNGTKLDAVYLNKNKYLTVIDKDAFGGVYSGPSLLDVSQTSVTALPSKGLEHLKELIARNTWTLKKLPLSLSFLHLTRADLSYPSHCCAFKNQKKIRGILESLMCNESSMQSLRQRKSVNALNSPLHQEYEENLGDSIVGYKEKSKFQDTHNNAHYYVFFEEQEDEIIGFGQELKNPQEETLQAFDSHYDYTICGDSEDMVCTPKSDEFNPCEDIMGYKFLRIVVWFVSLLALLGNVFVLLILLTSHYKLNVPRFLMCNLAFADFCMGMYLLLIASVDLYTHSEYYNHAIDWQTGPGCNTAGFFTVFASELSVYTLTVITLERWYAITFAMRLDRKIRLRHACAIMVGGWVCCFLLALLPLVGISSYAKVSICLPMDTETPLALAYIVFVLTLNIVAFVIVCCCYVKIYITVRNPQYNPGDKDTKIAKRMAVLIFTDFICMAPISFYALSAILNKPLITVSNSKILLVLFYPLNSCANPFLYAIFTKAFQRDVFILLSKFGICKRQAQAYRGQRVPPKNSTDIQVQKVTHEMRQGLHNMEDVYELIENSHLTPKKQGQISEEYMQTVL
Summary of the method: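 Antagonist mode: compound-treated TSHR-expressing HEK293 cells were stimulated with 1.5 ng/mL TSH (final) in presence of Ro20-1724 for 30 min at RT. HTRF cAMP detection after 1 h; each compound tested at 15 concentrations, triplicate.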

[10] = qHTS assay to identify small molecule agonists of the estrogen receptor alpha (ER-alpha) signaling pathway in the presence of an antagonist - cell viability counter screen (AID 1259386);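 further: cells exposed to compounds for 22 h at 37 °C before the viability read; nearly all actives have a fitted effect of over 30% in size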; further: potency means the concentration at half of the fitted maximal effect
Summary of the method: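 Cells are starved of estrogens for 5 days in charcoal-stripped serum, seeded for 24hr and co-treated with ICI-182,780 (10.0nM final) and test compounds. After 22hr at 37C, viability is read as CellTiter-Fluor fluorescence.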

[11] = biological target: Progesterone receptor (Homo sapiens) (UniProt P06401); assay: qHTS assay to identify small molecule agonists of the progesterone receptor (PR) signaling pathway (AID 1346784; calls by dose curve; further: nearly all actives have a fitted effect of over 30% in size; further: potency means the concentration at half of the fitted maximal effect)
Sequence of Progesterone receptor (Homo sapiens) (P06401 whole entry, looked up): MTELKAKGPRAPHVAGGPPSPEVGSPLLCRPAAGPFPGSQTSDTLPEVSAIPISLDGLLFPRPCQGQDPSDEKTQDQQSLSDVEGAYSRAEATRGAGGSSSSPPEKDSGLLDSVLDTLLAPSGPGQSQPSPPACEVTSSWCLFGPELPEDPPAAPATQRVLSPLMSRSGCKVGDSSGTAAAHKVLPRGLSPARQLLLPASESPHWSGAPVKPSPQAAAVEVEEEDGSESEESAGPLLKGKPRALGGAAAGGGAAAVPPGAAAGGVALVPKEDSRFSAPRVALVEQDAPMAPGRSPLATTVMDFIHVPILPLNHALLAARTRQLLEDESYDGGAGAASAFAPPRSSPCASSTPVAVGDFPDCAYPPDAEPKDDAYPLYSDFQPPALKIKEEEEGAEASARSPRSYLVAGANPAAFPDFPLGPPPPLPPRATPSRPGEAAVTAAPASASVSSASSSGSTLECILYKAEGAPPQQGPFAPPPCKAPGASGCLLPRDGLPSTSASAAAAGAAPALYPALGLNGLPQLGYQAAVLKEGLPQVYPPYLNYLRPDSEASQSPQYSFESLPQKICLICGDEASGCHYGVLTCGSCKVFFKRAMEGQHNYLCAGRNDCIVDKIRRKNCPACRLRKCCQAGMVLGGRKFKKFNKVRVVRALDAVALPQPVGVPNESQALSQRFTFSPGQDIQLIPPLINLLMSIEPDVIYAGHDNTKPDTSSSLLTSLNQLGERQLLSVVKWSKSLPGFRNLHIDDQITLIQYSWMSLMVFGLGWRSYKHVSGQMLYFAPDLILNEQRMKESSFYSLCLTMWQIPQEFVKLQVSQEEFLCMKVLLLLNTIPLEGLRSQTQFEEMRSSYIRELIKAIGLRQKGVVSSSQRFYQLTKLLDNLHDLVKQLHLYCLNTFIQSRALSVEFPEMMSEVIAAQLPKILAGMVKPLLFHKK
Summary of the method: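 Agonist mode, quantitative HTS format in a HEK 293T line expressing a UAS-controlled beta-lactamase reporter; 16 hr compound exposure at 37C in 2% charcoal-stripped FBS, then LiveBLAzer B/G FRET fluorescence.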

[12] = biological target: Progesterone receptor (Homo sapiens) (UniProt P06401); assay: qHTS assay to identify small molecule antagonists of the progesterone receptor (PR) signaling pathway (AID 1346795; active means well fitted inhibition curve with a large enough effect in the signal ratio in the repeat runs, not every such curve was filed as active; the % refers to the signal ratio; further: potency means the concentration at half of the fitted maximal effect)
Summary of the method: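 HEK293T PR-UAS-bla reporter cells in charcoal-stripped serum (2%) received compound after a 6 hr settling period, followed by R5020 agonist at 1 nM final; 16 hr incubation preceded the FRET substrate step and fluorescence measurement.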

[13] = qHTS assay to identify small molecule agonists of the progesterone receptor (PR) signaling pathway - cell viability counter screen (AID 1346799; calls by dose curve; further: nearly all actives have a fitted effect of over 45% in size; further: potency means the concentration at half of the fitted maximal effect)
Summary of the method: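 Counter screen for cytotoxicity: compound-treated PR-UAS-bla HEK293T cells (16 hr, 37C, 5% CO2) were assayed with CellTiter-Glo, luminescence measured after 30 min at room temperature.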

[14] = qHTS assay to identify small molecule antagonists of the TGF-beta/Smad signaling pathway - cell viability counter screen (AID 1346824); further: nearly all actives have a fitted effect of over 50% in size
Summary of the method: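 Cytotoxicity counter-screen run in the same wells as the beta-lactamase Smad reporter read: CellTiter-Glo luminescence after 30 min at room temperature. HEK 293T SBE-bla cells had 5 hr compound exposure at 37 C with TGF-beta1 (0.25 ng/mL stock).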

[15] = qHTS assay to identify small molecule agonists of the TGF-beta/Smad signaling pathway - cell viability counter screen (AID 1346829); further: nearly all actives have a fitted effect of over 45% in size; further: potency means the concentration at half of the fitted maximal effect
Summary of the method: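 In parallel with the Smad reporter read, viability of HEK 293T cells stably carrying SBE-bla is quantified by ATP luminescence following 5 hr compound treatment.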

[16] = qHTS assay to identify small molecule agonists of the TGF-beta/Smad signaling pathway (AID 1346859; active means well fitted activation curve with a large enough effect in the signal ratio in the repeat runs, not every such curve was filed as active; the % refers to the signal ratio; further: series mostly up to about 77 µM)
Summary of the method: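 Smad-responsive beta-lactamase reporter cells (HEK 293T) received compounds from DMSO stocks after overnight attachment, were incubated 5 hr, then treated 2 hr with FRET substrate before dual-emission fluorescence measurement (405 nm excitation).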

[17] = biological target: Thyrotropin-releasing hormone receptor (Homo sapiens) (UniProt P34981); assay: qHTS assay to identify small molecule antagonists of the thyrotropin-releasing hormone receptor (TRHR) signaling pathway (AID 1346877; active means well fitted inhibition curve with a large enough effect in the repeat runs, not every such curve was filed as active; further: series mostly up to about 51 µM)
Sequence of Thyrotropin-releasing hormone receptor (Homo sapiens) (P34981 whole entry, looked up): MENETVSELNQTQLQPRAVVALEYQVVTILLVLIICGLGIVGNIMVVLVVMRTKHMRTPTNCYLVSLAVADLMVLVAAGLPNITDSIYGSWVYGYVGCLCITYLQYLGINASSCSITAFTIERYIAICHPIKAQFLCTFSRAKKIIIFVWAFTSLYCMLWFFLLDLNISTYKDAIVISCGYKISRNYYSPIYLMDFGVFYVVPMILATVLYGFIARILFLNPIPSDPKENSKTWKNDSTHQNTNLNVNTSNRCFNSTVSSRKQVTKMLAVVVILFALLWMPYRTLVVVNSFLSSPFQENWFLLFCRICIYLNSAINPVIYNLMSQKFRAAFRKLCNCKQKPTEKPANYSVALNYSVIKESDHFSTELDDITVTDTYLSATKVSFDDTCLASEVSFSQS
Summary of the method: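 Cells (TRHR-HEK293) are plated and kept 18 h at 37 °C/5% CO2. A calcium-sensitive dye is added for 2 h, compound follows for 5 min at room temperature, and TRH is then given at 1 nM final.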

[18] = biological target: Thyrotropin-releasing hormone receptor (Homo sapiens) (UniProt P34981); assay: qHTS assay to identify small molecule agonists of the thyrotropin-releasing hormone receptor (TRHR) signaling pathway (AID 1346891; calls by dose curve;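 further: HEK293 cells expressing TRHR with calcium dye readout; series mostly up to about 58 µM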)
Summary of the method: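 Agonist-mode calcium mobilisation screen: TRHR-transfected HEK293 cells cultured overnight (18 h), dye-loaded for 2 h at 37 °C, exposed to compounds, and monitored by fluorescence for 3 min.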

[19] = qHTS assay to identify small molecule antagonists of the progesterone receptor (PR) signaling pathway - cell viability counter screen (AID 1346798); further: nearly all actives have a fitted effect of over 50% in size; further: potency means the concentration at half of the fitted maximal effect
Summary of the method: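 Same-well multiplex: after 16 hr at 37C with compound and R5020 stimulation, HEK293T cells carrying a UAS-bla reporter received LiveBLAzer substrate (2 hr RT), then CellTiter-Glo (30 min RT) for luminescent viability.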

[20] = biological target: Androgen receptor (Homo sapiens) (UniProt P10275); assay: qHTS assay to identify small molecule agonists of the androgen receptor (AR) signaling pathway in the presence of an antagonist (AID 1259381; calls by dose curve; further: nearly all actives have a fitted effect of over 15% in size)
Sequence of Androgen receptor (Homo sapiens) (P10275 whole entry, looked up): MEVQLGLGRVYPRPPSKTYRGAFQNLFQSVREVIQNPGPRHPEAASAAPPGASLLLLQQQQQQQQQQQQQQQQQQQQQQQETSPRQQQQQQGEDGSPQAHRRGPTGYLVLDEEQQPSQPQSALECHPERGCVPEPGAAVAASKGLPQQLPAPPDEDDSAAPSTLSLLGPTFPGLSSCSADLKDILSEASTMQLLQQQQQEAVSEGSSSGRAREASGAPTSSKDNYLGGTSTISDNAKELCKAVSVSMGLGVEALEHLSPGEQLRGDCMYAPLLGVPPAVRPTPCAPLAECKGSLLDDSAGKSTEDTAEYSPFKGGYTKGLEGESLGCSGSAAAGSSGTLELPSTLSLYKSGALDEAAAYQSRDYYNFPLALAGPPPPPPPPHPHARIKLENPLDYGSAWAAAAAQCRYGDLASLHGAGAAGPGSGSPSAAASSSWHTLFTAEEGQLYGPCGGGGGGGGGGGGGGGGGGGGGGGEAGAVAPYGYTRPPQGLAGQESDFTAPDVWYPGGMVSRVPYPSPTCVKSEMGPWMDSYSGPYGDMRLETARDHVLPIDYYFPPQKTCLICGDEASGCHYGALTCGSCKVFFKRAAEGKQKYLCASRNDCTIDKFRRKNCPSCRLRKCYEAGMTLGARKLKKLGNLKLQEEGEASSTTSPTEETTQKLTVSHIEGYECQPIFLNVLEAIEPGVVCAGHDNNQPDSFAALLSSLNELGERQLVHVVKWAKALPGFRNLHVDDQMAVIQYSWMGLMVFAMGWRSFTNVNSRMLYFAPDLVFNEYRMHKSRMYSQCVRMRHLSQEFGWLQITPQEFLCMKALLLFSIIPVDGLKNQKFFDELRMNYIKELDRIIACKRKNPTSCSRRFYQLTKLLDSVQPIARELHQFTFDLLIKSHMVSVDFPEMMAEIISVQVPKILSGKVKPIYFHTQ
Summary of the method: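 Cells are MDA-kb2 (human breast carcinoma, MMTV-luc, AR/GR responsive). Nilutamide is present at 3.0uM final throughout; compounds are added at 15 concentrations and incubated 16hr at 37C before ONE-Glo luminescence detection.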

Measured: Potency

CC(C)=CC1C(C(=O)OCc2cccc(Oc3ccccc3)c2)C1(C)C (configuration not stated)
inactive: [1] | [2] | [3] | [4] | [5] | [6] | [7] | [8] | [9] | [10] | [11] | [12] | [13] | [14] | [15] | [16] | [17] | [18]

Cn1c(-c2ccccc2)cc(-c2ccccc2)[n+]1C
active: [4] 24.3 µM and 19.3 µM
inactive: [2] | [3] | [5] | [6] | [7] | [8] | [9] | [11] | [13] | [15] | [16] | [17] | [18]
306 nM (active) and inactive: [1]

Cc1cccc(N=Nc2ccc(N(C)C)cc2)c1
active: [4] 39.2 µM and 30.6 µM | [5] 31.2 µM | [7] 247 nM and 273 nM | [10] 24.8 µM and 24.3 µM
inactive: [1] | [2] | [3] | [6] | [8] | [9] | [11] | [13] | [15] | [16] | [17] | [18]

C=C(C)C#N
inactive: [1] | [2] | [3] | [4] | [5] | [6] | [7] | [9] | [10] | [11] | [12] | [19] | [13] | [14] | [15] | [16] | [17] | [18]

Clc1ccccc1-c1nnc(-c2ccccc2Cl)nn1
inactive: [1] | [2] | [3] | [4] | [5] | [6] | [7] | [8] | [9] | [10] | [11] | [13] | [14] | [15] | [16] | [17]

Cc1ccc([N+](=O)[O-])cc1
inactive: [1] | [2] | [3] | [4] | [5] | [6] | [7] | [9] | [10] | [11] | [12] | [13] | [14] | [15] | [16] | [17]

CCOP(=S)(OCC)OP(=S)(OCC)OCC
inactive: [1] | [2] | [3] | [4] | [5] | [20] | [6] | [8] | [9] | [10] | [11] | [12] | [19] | [13] | [15] | [16] | [17]

CCNCC
inactive: [1] | [2] | [3] | [4] | [5] | [6] | [8] | [9] | [10] | [11] | [12] | [19] | [13] | [14] | [15] | [16] | [17]

CCCCSP(=O)(SCCCC)SCCCC
inactive: [1] | [2] | [3] | [4] | [5] | [6] | [10] | [11] | [19] | [13] | [14] | [15] | [16] | [17] | [18]

CSc1nc(NC(C)C)nc(NC(C)C)n1
inactive: [2] | [3] | [4] | [5] | [6] | [7] | [10] | [11] | [13] | [14] | [15] | [16] | [17] | [18]
active: [1] 766 nM

Nc1ncn[nH]1
inactive: [1] | [2] | [3] | [4] | [5] | [6] | [9] | [10] | [11] | [12] | [13] | [15] | [16]

CCCCCCCCCc1ccc(O)cc1
active: [1] 30.9 µM and 43.3 µM | [3] 19.5 µM | [5] 13.8 µM and 43.3 µM | [12] 27.6 µM and 61.1 µM
inactive: [2] | [4] | [7] | [8] | [9] | [10] | [11] | [13] | [15] | [16] | [17]

[CH3][Sn]([Cl])([Cl])[Cl]
inactive: [1] | [2] | [3] | [4] | [5] | [6] | [8] | [9] | [10] | [11] | [13] | [14] | [15] | [16] | [17] | [18]

CC(O)CN(CC(C)O)CC(C)O (configuration not stated)
inactive: [1] | [2] | [3] | [4] | [5] | [6] | [9] | [10] | [11] | [12] | [13] | [15] | [16] | [17]

CCC[CH2][Sn]([Cl])([Cl])[CH2]CCC
inactive: [2] | [7] | [17]
active: [1] 196 nM and 243 nM | [4] 552 nM and 1.09 µM | [5] 981 nM and 1.54 µM | [6] 1.39 µM and 1.54 µM | [10] 1.96 µM and 2.17 µM | [19] 1.1 µM and 1.37 µM | [13] 1.1 µM and 1.37 µM | [15] 7.01 µM and 15.5 µM

COP(=S)(OC)SCn1nnc2ccccc2c1=O
30 µM (active) and inactive: [1]
inactive: [2] | [4] | [20] | [6] | [7] | [9] | [10] | [11] | [19] | [13] | [14] | [15] | [16] | [17] | [18]

c1ccc2c(c1)Nc1ccccc1S2
1.54 µM (active) and inactive: [11]
inactive: [1] | [2] | [3] | [4] | [5] | [6] | [7] | [10] | [13] | [15] | [16] | [17] | [18]
